According to PubChem BioAssay AID485 (The Scripps Research Institute Molecular Screening Center, 2006):
About 460 (0.27%) of roughly 170,000 compounds were called active. This excerpt belongs to a sample that is enriched for actives. A number with no mark means an inactive call.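 The calls were made as follows: active = inhibition above the plate cutoff, the mean inhibition of test wells on that plate plus 3 SD (cut at about 28% in these data); inactive = the rest.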

biological target: Sphingosine 1-phosphate receptor 3 (Homo sapiens) (UniProt Q99500); experiment: inhibition of S1P-stimulated S1P3 activation – cell-based, primary screen (AID 485); settings: CHO S1P3 NFAT-BLA reporter, FRET fluorescence, antagonist mode; at 4.98 µM; active compounds read high;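 also: cells challenged with S1P at its EC80 of 0.8 µM; blue over green emission ratio from cleaved BLA substrate after 4 h stimulation; 0% = S1P-stimulated wells and 100% = unstimulated DMSO-only wells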
Sequence (Q99500 whole entry, looked up): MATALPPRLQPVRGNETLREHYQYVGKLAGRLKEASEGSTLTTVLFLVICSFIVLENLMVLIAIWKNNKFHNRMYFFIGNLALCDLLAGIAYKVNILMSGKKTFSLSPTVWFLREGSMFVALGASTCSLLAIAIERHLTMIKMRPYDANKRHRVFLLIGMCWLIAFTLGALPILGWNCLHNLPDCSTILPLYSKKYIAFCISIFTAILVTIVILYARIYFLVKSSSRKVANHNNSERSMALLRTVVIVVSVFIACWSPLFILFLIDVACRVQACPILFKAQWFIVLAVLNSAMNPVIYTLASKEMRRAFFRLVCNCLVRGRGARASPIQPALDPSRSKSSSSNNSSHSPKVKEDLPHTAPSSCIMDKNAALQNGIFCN

Row | SMILES | inhibition
1 | Cc1ccc(/C=C/C(=O)O)cc1S(=O)(=O)N1CCC(Cc2ccccc2)CC1 | -2.15%
2 | CC(=O)NC(CC(=O)Nc1nccs1)c1ccccc1 (configuration not stated) | -11.7%
3 | COc1ccc(C)cc1NC(=O)C(OC(=O)c1cccc(S(=O)(=O)N(C)c2ccccc2)c1)c1ccccc1 (configuration not stated) | -3.14%
4 | O=C(NCC(c1cccs1)N1CCOCC1)c1cc(-c2ccccn2)nc2ccccc12 (configuration not stated) | -2.5%
5 | C[C@@H](NC(=O)OC(C)(C)C)c1nnc(S(=O)(=O)Cc2ccccc2)o1 | -3.71%
6 | COc1cccc(Nc2nnc(SCC(=O)N3CC(=O)Nc4ccccc43)s2)c1 | 1.32%
7 | CC1=NNC(=O)C1CC(=O)N/N=C/c1ccncc1 (configuration not stated) | -24.4%
8 | COc1ccc(C)cc1NC(=O)c1ccc(-c2ccc(C(C)=O)cc2)o1 | -2.68%
9 | COCCCNC(=O)Cn1c(=O)n(Cc2ccccc2Cl)c(=O)c2cc(OC)c(OC)cc21 | -15.6%
10 | Cn1c(S(=O)(=O)O)nc2ccccc21 | -12.4%
11 | O=C(Nc1ccccc1Cl)c1ccc2nsnc2c1 | 0.3%
12 | O=S(=O)([N-]c1nc2ccccc2nc1-[n+]1ccc(Cc2ccccc2)cc1)c1ccc(Br)s1 | 0.71%
13 | Cc1nc(CNS(=O)(=O)c2cc([N+](=O)[O-])ccc2C)cs1 | 10.3%
14 | CCOC(=O)C1=C(c2ccccc2)NC(=S)NC1c1ccc(Cl)cc1 (configuration not stated) | -1.74%
15 | CN(C)/C=C(/C(=O)c1ccc(Cl)c(Cl)c1)c1nnnn1-c1ccccc1 | 1.6%
16 | CC1=CC2=NC(=O)/C(=C/c3coc4ccccc4c3=O)C(=N)N2O1 | -5.98%
17 | Cc1cc(/C=N/NC(=O)c2cccnc2)c(C)n1CC(C)C | 4.4%
18 | O=C(Cc1ccccc1)NCc1ccc(F)cc1 | -11%
19 | O=C(O)CC12CC3CC(C1)CC(n1ncc(NCc4ccc(F)cc4)c(Cl)c1=O)(C3)C2 | -16.8%
20 | Cc1nc2cc(NC(=O)NC3CC3)ccc2n1C | -13.8%
21 | CCOc1cnc(-c2c(-c3ccccc3Cl)noc2C)o1 | -6.23%

Row | SMILES | inhibition
22 | Cc1c(NC(=O)CSc2nnnn2-c2ccc(C(=O)O)cc2)c(=O)n(-c2ccccc2)n1C | 7.84%
23 | C=CCC(Nc1ccccc1)c1cccc(OC)c1OC (configuration not stated) | 3.89%
24 | CCc1ccc(Nc2nnc(SCC(=O)c3ccc4c(c3)NC(=O)CO4)s2)cc1 | -5.18%
25 | O=C1c2ccccc2NC(c2ccccn2)N1NS(=O)(=O)c1ccccc1 (configuration not stated) | -20%
26 | CC(C)NC(=O)/C(C#N)=C\c1ccc(N(C)C)c(Br)c1 | -16.2%
27 | O=C(O)CSCc1nc2ccccc2s1 | -27.1%
28 | CC1CCN(C(=S)c2cccc([N+](=O)[O-])c2)CC1 | -0.25%
29 | C/C(=N\OC(=O)c1ccccc1)c1c(C)nc2cc(C)ccn12 | -11.2%
30 | O=[N+]([O-])c1ccc(F)cc1Oc1nc(-c2cccnc2)nc2ccccc12 | 4.41%
31 | CCN1/C(=C/c2ccc3ccc(C)cc3[n+]2CC)Sc2ccccc21 | 25.1%
32 | Nc1ccc(SCCN2C(=O)c3ccccc3C2=O)cc1 | 91.7% (active)
33 | CCOC(=O)CC1C(=O)NCCN1C(=O)COc1ccc(Br)cc1C (configuration not stated) | -25.1%
34 | Cc1cc(C)nc(Nc2cc([N+](=O)[O-])ccc2C)n1 | 11.2%
35 | O=C(NNS(=O)(=O)Cc1ccccc1)c1ccc([N+](=O)[O-])cc1 | -6.72%
36 | CCCN(c1ccc(C)cc1)c1nc(=O)c2cccnc2s1 | -4.79%
37 | COc1ccc(N2CCN(C(=S)Nc3ccc(S(N)(=O)=O)cc3)CC2)cc1 | 6.19%
38 | CCOc1ccc(/C=C2\SC(=S)N(NC(=O)c3ccncc3)C2=O)cc1OC | 6.85%
39 | Cc1ccc(NC(=O)C/C(N)=N/O)cc1Cl | -2.94%
40 | COc1ccc(CC(=O)N[C@@H](CCSC)c2nc3ccccc3[nH]2)cc1 | -1.34%
41 | COc1ccc(N2CCN(C(=O)/C(C#N)=C/c3ccccc3)CC2)cc1 | -0.3%
42 | CC(=O)Nc1cccc(C(=O)Nc2nc(C)cs2)c1 | -16.1%

Row | SMILES | inhibition
43 | COCCn1c(SCC(=O)c2[nH]c(C)c(C(C)=O)c2C)nc2ccccc2c1=O | -13.7%
44 | OC1CCCN(c2ncnc3c2nnn3Cc2c(F)cccc2Cl)C1 (configuration not stated) | -7.85%
45 | CCc1cc(CNC(=O)CC2C(=O)NCCN2Cc2ccccc2C(F)(F)F)on1 (configuration not stated) | -1.82%
46 | COc1ccc(C2=NN(c3nc4ccccc4s3)C(=O)C2)cc1 | -9.89%
47 | CCC(=O)/C=C1\Sc2ccccc2N1CC | 1.3%
48 | COc1ccc(Cc2cc(-c3ccc(F)cc3)n[nH]c2=O)cc1 | 16.1%
49 | CCCN(CCC)CC(O)COc1ccccc1C(=O)Nc1ccccc1 (configuration not stated) | -9.63%
50 | O=C(O)c1ccccc1OCc1ccccc1Cl | 8.64%
51 | CCCc1ccc(C(=O)[C@@H]2[C@@H](C(C)=O)N3c4ccc(F)cc4C=C[C@@H]3[C@@]23C(=O)Nc2ccccc23)cc1 | 3%
52 | COc1ccc(CCNC2=CC(=O)CC(C)(C)C2)cc1 | -7.01%
53 | COc1ccc(NC(=S)Nc2ccccc2Cl)cn1 | 4.46%
54 | O=[N+]([O-])c1cccc(/C([O-])=C(/C(=S)Nc2ccccc2F)[n+]2ccccc2)c1 | -11.5%
55 | Cc1cc(=O)oc2cc(OCCC[n+]3ccccc3)ccc12 | 0.67%
56 | CC(C)N(Cc1ccccc1)C(=O)COC(=O)c1cnccn1 | -8.02%
57 | Cc1cccc(C(=O)Nc2ccc3c(c2)C(=O)N(CC(C)C)C3=O)c1 | 2.56%
58 | C=CCOC(=O)C1=C(C)N=C2SCCC(=O)N2C1/C=C/c1ccccc1OC (configuration not stated) | -1.87%
59 | COc1ccc(F)cc1S(=O)(=O)N1CCCCC1 | 17.2%
60 | CCC(CC)c1nnc(NC(=O)c2nn(C)c(=O)c3ccccc23)s1 | -16.1%
61 | O=C(Nc1ccccc1Cl)/C(Cl)=C(\Cl)S(=O)c1ccccc1 (configuration not stated) | 40.8% (active)
62 | CN(c1ccccc1)S(=O)(=O)c1ccc(Cl)c(C(=O)OCC(N)=O)c1 | -15.6%
